# Calls of active or inactive are those of the source. How the source made its calls: active means hit-call score of the fitted dose curve at least 0.9, where 1 is the maximum; inactive means score below 0.9.
# Read-out: CYP3A5 (gene 1577)
# Test: LTEA_HepaRG_CYP3A5: Life Technologies and Expression Analysis (LTEA) Assay for CYP3A5 using HepaRG (AID 2283493)
# Settings: mRNA level, 48 h; actives raise or lower the signal
# Procedure: LTEA_HepaRG is a cell based, multiplexed-readout assay that uses HepaRG, a human liver cell line, with measurements taken at 48 hours after chemical dosing on a 96-well plate.LTEA_HepaRG_CYP3A5 is one of 102 assay component(s) measured in the LTEA HepaRG cell culture assay. It is a marker of NR mediated metabolism.Data from the assay component LTEA_HepaRG_CYP3A5 was analyzed into 1 endpoint. This assay endpoint, LTEA_HepaRG_CYP3A5, was analyzed with bidirectional fitting relative to DMSO as the negative control and baseline of activity. Using a type of inducible reporter, measures of mRNA induction for gain or loss-of-signal activity can be used to understand regulation of transcription factor activity. To generalize the intended target to other relatable targets, this assay endpoint is annotated to the cyp intended target family, where the subfamily is xenobiotic metabolism.
# A total of 1060 chemcials from the ToxCast library were tested in eight-point concentration-response experiments. Cell culture and cytotoxicity assays were conducted at Thermo Fisher Scientific's Custom Services facility (Madison, WI). A single lot of human HepaRG cells (Thermo Fisher Scientific, Frederick, MD) was used for the cell culture experiments. 96-well format collagen type I coated plates of human HepaRG cells were prepared using established methods. Briefly, cryopreserved HepaRG cells were thawed, plated at a density of approximately 100,000 cells/well in HepaRG Thaw, Plate, and General Purpose media (HPRG770, Thermo Fisher Scientific), and incubated for 48 hours. 0.5% DMSO was selected as vehicle control to balance the requisite need of DMSO in HepaRG cultures to maintain differentiation (for example, baseline metabolism, proportions of hepatocytes vs. cholangiocytes), while enabling further hepatic receptor pathway activation (for example, PXR and CAR) in response to chemical exposure. 48 hours after plating, the culture medium was replaced with HepaRG Serum-Free Incudtion Media. Cells were exposed to each test chemical in duplicate and maintained in CO2 incubators for another 48 hours. Chemical plates were thawed to room temperature and 200x concentrations of treatment groups were prepared. 8-point conentration-reponse curves were made with the highest exposure at 100 uM, followed by half-log dilutions, all in 0.5% DMSO. Each test plate contained variouse controls, induction positive controls (1mM phenobarbital), cytotoxicity positive controls ([…] aflatoxin B1), vehicle controls (0.5% DMSO), and total lysis controls (0.5% DMSO). Cell morphology images were taken using an Essen IncuCyte FLR automated microscope, with six 96-well plates imaged in about 24 minutes. Images were captured and exported and JPEG files. Spent culture media was transfered to black-well plates for the LDH assay, and remaining media was sorted at -80 C for later use. Cells were treated with RLT buffer and frozen until shipped for gene expression analysis. Total RNA was isolated from the cell suspension in 75 uL of Buffer RLT (Qiagen, Germantown, MD 20874) by Quintiles/Expression Analysis (Durham, NC) using a custom isolation procedure. Total RNA from each plate well was transferred to a preamplification plate. Fluidigm's 96.96 Dynamic ArrayTM (Fluidigm, Amsterdam, the Netherlands) technology was used for gene expression analyses by quantitative reverse transcription polymerase chain reaction (qRT-PCR, performed by Quintiles/Expression Analysis, Durham, NC)89. Standard TaqManTM Assays (Applied Biosystems/ThermoFisher Scientific, Foster City, CA) were used to assess the expression of 93 genes selected based on their selectivity and sensitivity to important hepatic receptors known to be modulated by environmental chemicals; importance in human hepatocyte functionality; and hepatotoxicity. […]
SMILES,AC50,outcome
Clc1ccc(C(c2ccc(Cl)cc2)C(Cl)Cl)cc1,29.7 µM (active),–
Clc1ccc(Cl)c(Cl)c1,–,inactive
CO[C@@H]1[C@H](OC(=O)NC(=O)CCl)CC[C@]2(CO2)[C@H]1[C@@]1(C)O[C@@H]1CC=C(C)C,–,inactive
N#CC(Br)Br,–,inactive
C[N+](C)(C)CC1CO1 (stereo not given),–,inactive
O=[N+]([O-])C(Br)(CO)CO,–,inactive
C=CCc1ccc2c(c1)OCO2,–,inactive
Nc1ccc([N+](=O)[O-])cc1,–,inactive
O=C(Nc1ccccc1)c1ccccc1I,–,inactive
CCOC(=O)[C@]1(c2ccccc2)Oc2ccccc2[C@@H]1N,–,inactive
Clc1ccccc1Cl,–,inactive
O=C(Oc1ccc(Br)cc1)N1CCN2CCC1CC2,–,inactive
Brc1ccc(Oc2ccccc2)cc1,–,inactive
c1ccc2c(c1)oc1ccccc12,–,inactive
O=[N+]([O-])c1ccc(Oc2ccc(Cl)cc2Cl)cc1,–,inactive
[As]#[In],–,inactive
Oc1ccc2ccc3cccc4ccc1c2c34,–,inactive
C1=Cc2cccc3cccc1c23,–,inactive
CCC[CH2][Sn]([Cl])([CH2]CCC)[CH2]CCC,82.8 µM (active),–
CC(C)(O)c1cnn2c(-c3ccc(F)c(-c4c(F)cccc4C#N)c3)cnc2n1,–,inactive

SMILES,AC50,outcome
CC(C)(C)OOC(=O)c1ccccc1,–,inactive
CC(C)(OOC(C)(C)c1ccccc1)c1ccccc1,–,inactive
CN(C)[C@@H]1C(=O)C(C(N)=O)=C(O)[C@@]2(O)C(=O)C3=C(O)c4c(O)cccc4[C@@](C)(O)[C@H]3C[C@@H]12,–,inactive
CN(C)c1ccccc1,–,inactive
CCC12COCN1COC2,–,inactive
CCCCCCCCn1sccc1=O,83.1 µM (active),–
CCNS(=O)(=O)C(F)(F)C(F)(F)C(F)(F)C(F)(F)C(F)(F)C(F)(F)C(F)(F)C(F)(F)F,–,inactive
Cn1cc(-c2ccccc2)c(=O)c(-c2cccc(C(F)(F)F)c2)c1,–,inactive
OCCCBr,–,inactive
CCCCOC(=O)c1ccccc1C(=O)OCc1ccccc1,–,inactive
Nc1cc(Cl)cc(C(=O)O)c1Cl,–,inactive
CCCCCOC(=O)c1ccccc1C(=O)OCCCCC,–,inactive
O=C(O)C1C2CCC(O2)C1C(=O)O (stereo not given),–,inactive
CN(C)C(=O)Nc1ccc(Cl)cc1,–,inactive
CCOc1cccc(C2(N3CCN(c4ccccc4)CC3)CCC(C)CC2)c1 (stereo not given),–,inactive
CC(O)CCO (stereo not given),–,inactive
CCCCCCCCOC(=O)c1ccc(C(=O)OCCCCCCCC)c(C(=O)OCCCCCCCC)c1,–,inactive
COc1cc(C=O)cc2c1[C@H](COC(N)=O)[C@]1(OC(C)=O)ON2C[C@H]2[C@@H]1N2C(C)=O,–,inactive
ClCCOCCCl,–,inactive
Nc1ccc(Oc2ccc(N)cc2)cc1,–,inactive
